The values below come from PubChem BioAssay (Tox21).

Experiment [1] in a line: qHTS assay to identify small molecule agonists of the sonic hedgehog signaling (Shh) pathway - cell viability counter screen (AID 1259366). Further: nearly all actives have a fitted effect of over 50% in size. The method, boiled down: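 Compounds in DMSO were pin-transferred onto 3T3 Gli1-Luc cells that had settled 4hr; plates then stood 24hr at 37C and 5% CO2. One hour before the end, CellTiter-Fluor was added and fluorescence recorded.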
For orientation: qHTS replaces the single test concentration by a dilution series.

Experiment [2] in a line: qHTS assay to identify small molecule antagonists of the sonic hedgehog signaling (Shh) pathway - cell viability counter screen (AID 1259367). Further: nearly all actives have a fitted effect of over 55% in size. The method, boiled down: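 NIH/3T3-derived Gli1-Luc reporter cells, 2,000/well, plated 4 hr before compound addition, then stimulated with conditioned medium for 24 hr at 37C. Viability measured in the same wells by CellTiter-Fluor fluorescence, reagent added at 23 hr for 1 hr.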

A short description of experiment [3]: qHTS assay to identify small molecule agonists of the sonic hedgehog signaling (Shh) pathway (AID 1259368; calls by dose curve; further: series mostly up to about 92 µM; nearly all actives have a fitted effect of over 15% in size). The method, boiled down: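 NIH/3T3-derived 3T3Gli1-Luc cells carrying a stably integrated Gli1 response element–firefly luciferase reporter were plated, left 4 hr at 37 C, then given compounds in DMSO for 24 hr. Luminescence was read 30 min after adding luciferase reagent.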

A short description of experiment [4]: qHTS assay to identify small molecule antagonists of the sonic hedgehog signaling (Shh) pathway (AID 1259369; calls by dose curve; further: nearly all actives have a fitted effect of over 45% in size). Put shortly: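 NIH/3T3-derived 3T3Gli1-Luc cells with stably integrated Gli1-Luc reporter were preincubated 4hr at 37 C, then given compounds in DMSO plus Shh conditioned medium and incubated 24hr. Firefly luciferase luminescence read after 30min reagent at room temperature.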

Experiment [5] can be described thus: qHTS assay to identify small molecule agonists of the androgen receptor (AR) signaling pathway in the presence of an antagonist - cell viability counter screen (AID 1259379).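 Further: MDA-kb2 human breast cancer cells carrying an MMTV luciferase reporter; series mostly up to about 92 µM; nearly all actives have a fitted effect of over 25% in size.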 Put shortly:
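MDA-kb2 human breast carcinoma cells (stable MMTV-luciferase, AR/GR responsive) were seeded 3,000 cells/well, pre-incubated 5 hr at 37C without CO2, then given 3.0uM nilutamide and compounds at 15 concentrations for 16 hr. Viability was read by CellTiter-Fluor fluorescence.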

Experiment [6] is described as follows: qHTS assay to identify small molecule agonists of the estrogen receptor beta (ER-beta) signaling pathway - cell viability counter screen (AID 1259380). Further: nearly all actives have a fitted effect of over 30% in size. Put shortly: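 ER-beta-UAS-bla HEK293T cells in medium with 2% charcoal-stripped FBS were preincubated 6 hr at 37C, dosed with compound in DMSO for 16 hr, then after the bla read, CellTiter-Glo was added for 30 min at room temperature; luminescence recorded.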

Experiment [7] is described as follows: qHTS assay to identify small molecule antagonists of the estrogen receptor beta (ER-beta) signaling pathway - cell viability counter screen (AID 1259382).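 Further: HEK293T cells carrying ER-beta-UAS-bla reporter stimulated with estradiol; series mostly up to about 92 µM; nearly all actives have a fitted effect of over 55% in size.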 The method, boiled down: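 ER-beta-UAS-bla HEK293T cells (2,000/well, 2% charcoal-stripped FBS) were pre-incubated 6 hr at 37C, then given compound plus 1nM final 17-beta-estradiol for 16 hr. Viability was read in the same wells by CellTiter-Glo luminescence after 30 min at room temperature.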

Experiment [8] is described as follows: qHTS assay to identify small molecule agonists or antagonists of the thyroid stimulating hormone receptor (TSHR) signaling pathway - wild type cell line counter screen (AID 1259384; calls by dose curve). The method, boiled down:
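Wild-type Hek293 cells, 800/well, 18 h at 37C, then compound with Ro20-1724 for 30 min RT. cAMP by HTRF (cAMP-d2/anti-cAMP cryptate), 1 h RT, fluorescence read. 15 concentrations, triplicates.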

Experiment [9] deals with Thyrotropin receptor (Homo sapiens) (UniProt P16473). As to the kind of experiment: qHTS assay to identify small molecule antagonists of the thyroid stimulating hormone receptor (TSHR) signaling pathway (AID 1259385; calls by dose curve; further: nearly all actives have a fitted effect of over 20% in size). Put shortly: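 TSHR-HEK293 cells (800/well) plated 18 h, then compounds with Ro20-1724 and TSH at 1.5 ng/mL final, 30 min at room temperature. cAMP quantified by HTRF (cAMP-d2/anti-cAMP-cryptate, 1 h); 15 concentrations in triplicate.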
Thyrotropin receptor (Homo sapiens), sequence (P16473 whole entry, looked up): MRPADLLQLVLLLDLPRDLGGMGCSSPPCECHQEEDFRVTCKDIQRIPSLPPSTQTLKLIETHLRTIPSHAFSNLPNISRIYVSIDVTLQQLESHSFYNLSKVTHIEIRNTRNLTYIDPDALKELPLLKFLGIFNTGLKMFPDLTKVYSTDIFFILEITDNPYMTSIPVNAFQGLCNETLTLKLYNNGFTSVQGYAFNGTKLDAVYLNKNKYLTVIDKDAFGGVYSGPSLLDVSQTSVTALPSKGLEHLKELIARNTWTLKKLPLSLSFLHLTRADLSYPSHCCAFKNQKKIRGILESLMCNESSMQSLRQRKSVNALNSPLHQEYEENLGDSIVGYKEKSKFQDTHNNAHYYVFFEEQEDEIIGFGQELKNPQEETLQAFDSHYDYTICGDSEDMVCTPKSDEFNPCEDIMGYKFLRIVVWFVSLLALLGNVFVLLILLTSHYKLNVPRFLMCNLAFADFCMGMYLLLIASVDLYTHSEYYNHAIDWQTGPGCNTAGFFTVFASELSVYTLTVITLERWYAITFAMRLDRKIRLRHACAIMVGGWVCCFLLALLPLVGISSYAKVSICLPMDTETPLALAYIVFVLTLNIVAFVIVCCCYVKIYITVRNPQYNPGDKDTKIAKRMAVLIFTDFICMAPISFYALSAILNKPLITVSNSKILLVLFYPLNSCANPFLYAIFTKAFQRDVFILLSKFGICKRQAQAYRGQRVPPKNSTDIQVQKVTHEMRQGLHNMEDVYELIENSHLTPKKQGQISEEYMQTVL

Experiment [10] is described as follows: qHTS assay to identify small molecule agonists of the estrogen receptor alpha (ER-alpha) signaling pathway in the presence of an antagonist - cell viability counter screen (AID 1259386).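 Further: series mostly up to about 92 µM; cells exposed to compounds for 22 h at 37 °C before the viability read; nearly all actives have a fitted effect of over 30% in size.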 Put shortly: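 VM7Luc4E2 cells (endogenous full-length ER-alpha, 4×ERE-luciferase) were held 5 days in phenol red-free medium with 10% charcoal-stripped FBS, plated, then given 10.0nM ICI-182,780 and compounds at 15 concentrations for 22hr at 37C; viability read by CellTiter-Fluor fluorescence.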

Experiment [11] addresses Progesterone receptor (Homo sapiens) (UniProt P06401). Nature of the experiment: qHTS assay to identify small molecule antagonists of the progesterone receptor (PR) signaling pathway (AID 1346795; active means well fitted inhibition curve with a large enough effect in the signal ratio in the repeat runs, not every such curve was filed as active; the % refers to the signal ratio; further: potency means the concentration at half of the fitted maximal effect). The method, boiled down:
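Fluorescence intensity measured 2 hr after adding beta-lactamase FRET substrate to PR-UAS-bla HEK293T cells that had been co-treated 16 hr with compound and 1 nM R5020 (final concentration) in 2% charcoal-stripped FBS.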

The nature of experiment [12]: qHTS assay to identify small molecule antagonists of the progesterone receptor (PR) signaling pathway - cell viability counter screen (AID 1346798). Further: series mostly up to about 92 µM; nearly all actives have a fitted effect of over 50% in size. The method, boiled down: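 CellTiter-Glo luminescence; PR-UAS-bla HEK293T, 3,000 cells/well; compound + R5020, 16 hr, 37C/5% CO2; 30 min RT before read.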
A short description of experiment [13]: qHTS assay to identify small molecule agonists of the progesterone receptor (PR) signaling pathway - cell viability counter screen (AID 1346799; calls by dose curve; further: nearly all actives have a fitted effect of over 45% in size). Put shortly: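 In parallel with the beta-lactamase readout, cytotoxicity toward PR-UAS-bla HEK293T cells was measured by CellTiter-Glo luminescence following 16 hr compound incubation in 2% charcoal-stripped FBS medium.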

A short description of experiment [14]: qHTS assay to identify small molecule antagonists of the TGF-beta/Smad signaling pathway - cell viability counter screen (AID 1346824). Further: nearly all actives have a fitted effect of over 50% in size. The method, boiled down: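 SBE-bla HEK 293T cells, incubated overnight, then compound plus 0.25 ng/mL TGF-beta1 (stock added) for 5 hr at 37 C. Viability was read in the same wells by CellTiter-Glo luminescence after 30 min at room temperature.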

Experiment [15] in a line: qHTS assay to identify small molecule agonists of the TGF-beta/Smad signaling pathway - cell viability counter screen (AID 1346829). Further: top concentration of the series differs between compounds; nearly all actives have a fitted effect of over 45% in size. The method, boiled down: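 CellTiter-Glo luminescence readout; SBE-bla HEK 293T cells, overnight plating, compound 5 hr at 37 C/5% CO2, then bla substrate 2 hr RT, then CellTiter-Glo 30 min RT.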
Experiment [16] concerns the target Progesterone receptor (Homo sapiens) (UniProt P06401). As to the kind of experiment: qHTS assay to identify small molecule agonists of the progesterone receptor (PR) signaling pathway (AID 1346784; calls by dose curve; further: nearly all actives have a fitted effect of over 30% in size). The method, boiled down:
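Fluorescence from LiveBLAzer B/G FRET substrate cleavage (2 hr, RT) reported PR activation in PR-UAS-bla HEK 293T cells treated 16 hr at 37C/5% CO2 with compounds; medium contained 2% charcoal-stripped FBS.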

Experiment [17] addresses Estrogen receptor (Homo sapiens) (UniProt P03372). Nature of the experiment: qHTS assay to identify small molecule agonists of the estrogen receptor alpha (ER-alpha) signaling pathway in the presence of an antagonist (AID 1259383; calls by dose curve; further: top concentration of the series differs between compounds; nearly all actives have a fitted effect of over 15% in size). Put shortly: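 VM7Luc4E2 cells (endogenous full-length ER-alpha, 4×ERE-luciferase) were precultured 5 days in phenol red-free medium with 10% charcoal-stripped FBS, given 10.0nM ICI-182,780 (final), then treated with compounds at 15 concentrations for 22hr at 37C; luminescence read with ONE-Glo.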

SMILES strings stand for the structures. Values without a mark were called inactive. Records with an inconclusive call do not appear. The source made the active and inactive calls. Unless noted, the call rests on the fitted dose curve; in most records, active means well fitted curve in the direction sought with a large enough effect in the repeat runs; inconclusive means weak or mixed curves; inactive means no such curve, though single readings can be large; an effect the other way counts as inactive or inconclusive.

Estrogen receptor (Homo sapiens), sequence (P03372 whole entry, looked up): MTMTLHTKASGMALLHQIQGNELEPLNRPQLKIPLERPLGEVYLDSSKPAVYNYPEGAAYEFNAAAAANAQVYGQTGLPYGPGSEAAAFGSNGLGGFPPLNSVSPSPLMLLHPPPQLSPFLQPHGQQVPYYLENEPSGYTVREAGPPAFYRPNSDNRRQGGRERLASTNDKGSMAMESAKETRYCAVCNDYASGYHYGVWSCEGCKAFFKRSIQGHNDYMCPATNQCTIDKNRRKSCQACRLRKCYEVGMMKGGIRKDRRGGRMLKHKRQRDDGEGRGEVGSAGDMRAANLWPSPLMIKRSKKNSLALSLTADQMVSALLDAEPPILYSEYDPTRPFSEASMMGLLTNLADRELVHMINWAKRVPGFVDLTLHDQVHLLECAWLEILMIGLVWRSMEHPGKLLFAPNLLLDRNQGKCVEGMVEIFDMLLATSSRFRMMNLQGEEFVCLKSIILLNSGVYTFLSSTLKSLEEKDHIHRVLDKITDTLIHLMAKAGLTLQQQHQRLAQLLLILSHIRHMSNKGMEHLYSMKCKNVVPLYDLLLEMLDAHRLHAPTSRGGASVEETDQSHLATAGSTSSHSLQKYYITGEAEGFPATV
Progesterone receptor (Homo sapiens), sequence (P06401 whole entry, looked up): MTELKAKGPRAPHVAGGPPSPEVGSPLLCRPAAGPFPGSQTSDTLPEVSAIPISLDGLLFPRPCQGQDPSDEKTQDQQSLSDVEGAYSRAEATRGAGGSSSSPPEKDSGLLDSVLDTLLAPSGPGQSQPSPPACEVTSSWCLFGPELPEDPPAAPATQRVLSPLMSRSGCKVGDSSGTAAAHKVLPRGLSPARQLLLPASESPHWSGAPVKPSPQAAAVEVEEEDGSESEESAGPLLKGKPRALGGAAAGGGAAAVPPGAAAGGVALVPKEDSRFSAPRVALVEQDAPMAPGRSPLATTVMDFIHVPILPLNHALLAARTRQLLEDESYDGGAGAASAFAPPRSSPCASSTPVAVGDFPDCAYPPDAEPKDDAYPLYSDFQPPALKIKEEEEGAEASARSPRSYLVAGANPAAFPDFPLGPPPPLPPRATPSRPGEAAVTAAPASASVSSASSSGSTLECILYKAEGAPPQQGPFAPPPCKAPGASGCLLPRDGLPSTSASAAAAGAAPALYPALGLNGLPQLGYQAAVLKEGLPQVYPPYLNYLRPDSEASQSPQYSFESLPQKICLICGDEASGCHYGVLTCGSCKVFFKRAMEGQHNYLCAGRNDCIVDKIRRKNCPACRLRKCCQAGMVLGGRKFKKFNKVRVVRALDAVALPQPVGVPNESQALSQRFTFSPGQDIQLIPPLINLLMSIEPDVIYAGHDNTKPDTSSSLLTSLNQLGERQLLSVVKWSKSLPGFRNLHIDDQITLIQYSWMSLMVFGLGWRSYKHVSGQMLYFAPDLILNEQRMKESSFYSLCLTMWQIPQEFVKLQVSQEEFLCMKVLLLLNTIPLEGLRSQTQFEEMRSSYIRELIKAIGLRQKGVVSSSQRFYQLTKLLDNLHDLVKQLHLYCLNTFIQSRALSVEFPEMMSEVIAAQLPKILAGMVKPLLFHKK

Consider `O=c1c(O)c(O)c1=O`, for which the result in [1], in [2], in experiment [3], in experiment [5], in experiment [7] and in experiment [8] was inactive. Moreover, the outcome in experiment [9], in [10], in experiment [12], in experiment [14] and in experiment [15] was inactive. Further, the Potency result in [4], in [6], in [11] and in [13] was “inactive” throughout.

As for `CC12CCCC=C1C(=O)OC2=O` (centres undefined), the compound was called inactive in experiment [1], in experiment [2], in [3], in experiment [5], in experiment [7] and in experiment [8]. The compound was called inactive in [9], in experiment [10], in [12], in experiment [14] and in experiment [15]. The Potency result in experiment [4], in [6], in [16], in experiment [11] and in experiment [13] was “inactive” in each case.

As for `CC(C)(C)OC(=O)c1ccccc1C(=O)O`, the result in experiment [1], in [2], in [3], in [5], in [7] and in experiment [8] was inactive. Moreover, the compound was classed as inactive in experiment [9], in experiment [10], in [14] and in experiment [15]. For the same compound, the Potency result in experiment [4], in experiment [17], in experiment [16], in experiment [11] and in experiment [13] was “inactive” in each case.

Regarding `C=CCN1CCc2nc(N)sc2CC1`, the call in experiment [1], in experiment [2], in experiment [3], in [5], in [7] and in experiment [8] was inactive. The result in experiment [9], in experiment [10] and in [15] was inactive. Further, the Potency result in [4], in experiment [6], in experiment [16] and in experiment [11] was “inactive” each time.

Take `CC(=O)SC[C@@H](C)C(=O)N1CCC[C@H]1C(=O)N[C@@H](Cc1ccccc1)C(=O)O`: the call in experiment [1], in experiment [2], in experiment [3], in experiment [5], in experiment [8] and in experiment [10] was inactive. The outcome in experiment [12], in experiment [14] and in experiment [15] was inactive. The Potency entry in [4], in experiment [17], in [16], in [11] and in experiment [13] was “inactive” each time.

Consider `CCCCCCCOC(C)=O`, for which the result in [1], in [2], in experiment [3], in experiment [5], in [8] and in [9] was inactive. Moreover, the result in experiment [10], in [12], in experiment [14] and in experiment [15] was inactive. Further, the Potency result in experiment [4], in [6], in experiment [17], in experiment [16] and in experiment [13] was “inactive” throughout.

`Clc1ccc2c(c1)Nc1ccccc1S2`: the call in experiment [1], in experiment [2], in [3], in experiment [5], in experiment [8] and in experiment [9] was inactive. In addition, the result in experiment [10] and in experiment [12] was inactive. Further, the Potency result in experiment [4], in experiment [6] and in experiment [17] was “inactive” each time. Besides, the Potency in [11] is 7.5 µM (active).

Turning to `CC(O)CCCCn1c(=O)c2c(ncn2C)n(C)c1=O` (centres undefined), the compound was classed as inactive in [1], in experiment [2], in experiment [3], in experiment [5], in [7] and in experiment [8]. In addition, the compound was called inactive in experiment [9], in [10], in experiment [14] and in experiment [15]. In addition, the Potency entry in experiment [4], in [17], in [16] and in experiment [13] was “inactive” throughout.
